According to the supplement of paper PMC8728848:
About 410 targets per protein were measured; listed, in parts, are those with the strongest signals and a random draw of the rest.

Tests used:
Assay in all cases: glycan array binding signal (z-score within array); higher = stronger binding
Details in all cases: glycan notation: IUPAC condensed, linker removed
[1] = target: Fuc(a1-2)Gal(b1-3)GalNAc(b1-3)Gal(a1-4)Gal(b1-4)Glc
Method in brief: (§1)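 From the Consortium for Functional Glycomics database, 3228 arrays were curated, keeping only those whose protein sequence was available. Binding is given as a within-array Z-score averaged across arrays sharing a protein sequence and across linkers. Negative Z-scores can be read as non-binding.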

[2] = target: Fuc(a1-2)Gal(b1-3)[Fuc(a1-4)]GlcNAc(b1-2)Man(a1-3)[Fuc(a1-2)Gal(b1-3)[Fuc(a1-4)]GlcNAc(b1-2)Man(a1-6)]Man(b1-4)GlcNAc(b1-4)[Fuc(a1-6)]GlcNAc(b1-4)[Fuc(a1-6)]GlcNAc
Method in brief: as §1

[3] = target: Fuc(a1-2)Gal(b1-4)GlcNAc(b1-3)[Fuc(a1-3)[Gal(b1-4)]GlcNAc(b1-6)]Gal(b1-4)Glc
Method in brief: as §1

[4] = target: Fuc(a1-2)Gal(b1-4)GlcNAc(b1-6)GalNAc
Method in brief: as §1

[5] = target: Fuc(a1-2)Gal(b1-4)[Fuc(a1-3)]GlcNAc
Method in brief: as §1

[6] = target: Fuc(a1-2)Gal(b1-4)[Fuc(a1-3)]GlcNAc(b1-3)Gal(b1-4)[Fuc(a1-3)]GlcNAc(b1-3)Gal(b1-4)[Fuc(a1-3)]GlcNAc
Method in brief: as §1

[7] = target: Fuc(a1-2)[Gal(a1-3)]Gal(b1-3)GalNAc(b1-3)Gal(a1-4)Gal(b1-4)Glc
Method in brief: as §1

[8] = target: Fuc(a1-2)[Gal(a1-3)]Gal(b1-3)GlcNAc(b1-2)Man(a1-3)[Fuc(a1-2)[Gal(a1-3)]Gal(b1-3)GlcNAc(b1-2)Man(a1-6)]Man(b1-4)GlcNAc(b1-4)GlcNAc
Method in brief: as §1

[9] = target: Fuc(a1-2)[GalNAc(a1-3)]Gal(b1-4)Glc
Method in brief: as §1

[10] = target: Fuc(a1-2)[GalNAc(a1-3)]Gal(b1-4)GlcNAc
Method in brief: as §1

[11] = target: Fuc(a1-3)[Gal(b1-4)]GlcNAc(b1-3)Gal(b1-4)[Fuc(a1-3)]GlcNAc
Method in brief: as §1

[12] = target: Fuc(a1-3)[Gal(b1-4)]GlcNAc(b1-4)Gal(b1-4)[Fuc(a1-3)]GlcNAc(b1-4)Gal(b1-4)[Fuc(a1-3)]GlcNAc
Method in brief: as §1

[13] = target: Fuc(a1-3)[Gal(b1-4)]GlcNAc(b1-6)[Gal(b1-3)GlcNAc(b1-3)]Gal(b1-4)Glc
Method in brief: as §1

[14] = target: Fuc(a1-3)[Gal(b1-4)]GlcNAc(b1-6)[Neu5Ac(a2-3)Gal(b1-3)]GalNAc
Method in brief: as §1

[15] = target: Gal(a1-3)Gal(b1-3)GlcNAc(b1-2)Man
Method in brief: as §1

[16] = target: Gal(a1-3)Gal(b1-3)GlcNAc(b1-3)GalNAc
Method in brief: as §1

[17] = target: Gal(a1-3)Gal(b1-4)[Fuc(a1-3)]GlcNAc
Method in brief: as §1

[18] = target: Gal(a1-4)Gal(b1-3)GlcNAc(b1-2)Man(a1-3)[Gal(a1-4)Gal(b1-3)GlcNAc(b1-2)Man(a1-6)]Man(b1-4)GlcNAc(b1-4)GlcNAc
Method in brief: as §1

Gal(b1-2)Gal = target: Gal(b1-2)Gal
Method in brief: as §1

[19] = target: Gal(b1-3)GlcNAc(b1-3)GalNAc
Method in brief: as §1

[20] = target: Gal(b1-3)GlcNAc(b1-6)GalNAc
Method in brief: as §1

[21] = target: Gal(b1-3)[Fuc(a1-4)]GlcNAc
Method in brief: as §1

[22] = target: Gal(b1-3)[Neu5Ac(a2-6)]GlcNAc(b1-6)Gal(b1-4)Glc
Method in brief: as §1

[23] = target: Gal(b1-4)GalNAc(a1-3)[Fuc(a1-2)]Gal(b1-4)GlcNAc
Method in brief: as §1

[24] = target: Gal(b1-4)GlcNAc(b1-2)Man(a1-3)[GlcNAc(b1-2)Man(a1-6)]Man(b1-4)GlcNAc(b1-4)GlcNAc
Method in brief: as §1

[25] = target: Gal(b1-4)GlcNAc(b1-2)Man(a1-6)[Man(a1-3)]Man(b1-4)GlcNAc(b1-4)GlcNAc
Method in brief: as §1

[26] = target: Gal(b1-4)GlcNAc(b1-2)[Gal(b1-4)GlcNAc(b1-6)]Man(a1-6)[Gal(b1-4)GlcNAc(b1-2)Man(a1-3)]Man(b1-4)GlcNAc(b1-4)GlcNAc
Method in brief: as §1

B1: OrysaEULS2 (Oryza sativa) (protein)
chain: MVYCRANPNYAMTARNGAVVLAPANPKDEYQHWIKDMRWSTSIKDEEGYPAFALVNKATGQAIKHSLGQSHPVRLVPYNPEVMDESVLWTESRDVGNGFRCIRMVNNIYLNFDAFHGDKYHGGVRDGTDIVLWKWCEGDNQRWKIQPYYILEQKLISEEDLNSAVDHHHHHH
glycan array binding signal (z-score) [1]: -0.184
glycan array binding signal (z-score) [2]: -0.187
glycan array binding signal (z-score) [3]: -0.276
glycan array binding signal (z-score) [4]: -0.163
glycan array binding signal (z-score) [5]: -0.191
glycan array binding signal (z-score) [6]: -0.194
glycan array binding signal (z-score) [7]: -0.248
glycan array binding signal (z-score) [8]: -0.081
glycan array binding signal (z-score) [9]: -0.205
glycan array binding signal (z-score) [10]: -0.2
glycan array binding signal (z-score) [11]: -0.27
glycan array binding signal (z-score) [12]: -0.163
glycan array binding signal (z-score) [13]: -0.183
glycan array binding signal (z-score) [14]: -0.16
glycan array binding signal (z-score) [15]: -0.28
glycan array binding signal (z-score) [16]: -0.176
glycan array binding signal (z-score) [17]: -0.216
glycan array binding signal (z-score) [18]: 2.38
glycan array binding signal (z-score) (Gal(b1-2)Gal): -0.142
glycan array binding signal (z-score) [19]: -0.179
glycan array binding signal (z-score) [20]: -0.218
glycan array binding signal (z-score) [21]: -0.191
glycan array binding signal (z-score) [22]: -0.179
glycan array binding signal (z-score) [23]: -0.199
glycan array binding signal (z-score) [24]: 1.37
glycan array binding signal (z-score) [25]: 5.65
glycan array binding signal (z-score) [26]: 1.53
